A selection: hits, their analogues and other compounds. The true share with any hit is near 1.2%.
NPR2 activator: GC-B (human) receptor activation; activation, % at 10 µM; 370,000 tested, 0.11% active; HEK293-GC-B cells, CNP EC30, cGMP TR-FRET; 0% at EC30 CNP, 100% saturating CNP; P20594;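 active = activation at 10 µM reaching about 35% in either raw or pattern-adjusted values, limit read from the data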
TLR4 MyD88 comp: inhibitors of human TLR4-MyD88 binding; AID 861; 200,000 tested, 0.18% active; inhibition, % at 8.4 µM; HeLa CL3-4 TLR4/MyD88 BLA complementation, FRET ratio; in the data active = inhibition above about 25%
NOD2-RIPK2 inh: NOD2-RIPK2 protein interaction inhibition; AID 624267; CHO BLA complementation NOD2-RIPK2, CCF4 ratio; inhibition, % at 4.98 µM; 360,000 tested, 0.38% active; O43353; in the data active = inhibition above about 21%
NPR1 activator: GC-A (human) enzyme activation; P16066; HEK293 GC-A cells, cGMP TR-FRET, EC30 ANP; 0% at EC30 ANP, 100% saturating ANP; activation, % at 10 µM; 370,000 tested, 0.14% active; AID 1671463; in the data active = activation above about 40%
TLR9-MyD88 block: TLR9-MyD88 interaction inhibition; AID 504734; Q9NR96+Q99836; inhibition, % at 4.98 µM; CHO BLA complementation TLR9-MyD88, CCF4 FRET ratio; 340,000 tested, 0.21% active;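 active = inhibition above the mean over all tested compounds plus 3 SD, cut at about 21% in these data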
Target sequence (Q99836 whole entry, looked up): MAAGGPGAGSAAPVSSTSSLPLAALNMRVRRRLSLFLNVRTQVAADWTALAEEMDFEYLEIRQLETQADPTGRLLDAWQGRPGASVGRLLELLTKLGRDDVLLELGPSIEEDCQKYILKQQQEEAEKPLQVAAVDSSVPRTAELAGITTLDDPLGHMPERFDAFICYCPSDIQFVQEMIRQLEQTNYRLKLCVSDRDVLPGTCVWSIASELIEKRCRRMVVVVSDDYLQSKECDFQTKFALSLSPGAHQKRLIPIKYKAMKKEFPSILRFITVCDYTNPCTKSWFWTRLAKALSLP
Target sequence (Q9NR96 whole entry, looked up): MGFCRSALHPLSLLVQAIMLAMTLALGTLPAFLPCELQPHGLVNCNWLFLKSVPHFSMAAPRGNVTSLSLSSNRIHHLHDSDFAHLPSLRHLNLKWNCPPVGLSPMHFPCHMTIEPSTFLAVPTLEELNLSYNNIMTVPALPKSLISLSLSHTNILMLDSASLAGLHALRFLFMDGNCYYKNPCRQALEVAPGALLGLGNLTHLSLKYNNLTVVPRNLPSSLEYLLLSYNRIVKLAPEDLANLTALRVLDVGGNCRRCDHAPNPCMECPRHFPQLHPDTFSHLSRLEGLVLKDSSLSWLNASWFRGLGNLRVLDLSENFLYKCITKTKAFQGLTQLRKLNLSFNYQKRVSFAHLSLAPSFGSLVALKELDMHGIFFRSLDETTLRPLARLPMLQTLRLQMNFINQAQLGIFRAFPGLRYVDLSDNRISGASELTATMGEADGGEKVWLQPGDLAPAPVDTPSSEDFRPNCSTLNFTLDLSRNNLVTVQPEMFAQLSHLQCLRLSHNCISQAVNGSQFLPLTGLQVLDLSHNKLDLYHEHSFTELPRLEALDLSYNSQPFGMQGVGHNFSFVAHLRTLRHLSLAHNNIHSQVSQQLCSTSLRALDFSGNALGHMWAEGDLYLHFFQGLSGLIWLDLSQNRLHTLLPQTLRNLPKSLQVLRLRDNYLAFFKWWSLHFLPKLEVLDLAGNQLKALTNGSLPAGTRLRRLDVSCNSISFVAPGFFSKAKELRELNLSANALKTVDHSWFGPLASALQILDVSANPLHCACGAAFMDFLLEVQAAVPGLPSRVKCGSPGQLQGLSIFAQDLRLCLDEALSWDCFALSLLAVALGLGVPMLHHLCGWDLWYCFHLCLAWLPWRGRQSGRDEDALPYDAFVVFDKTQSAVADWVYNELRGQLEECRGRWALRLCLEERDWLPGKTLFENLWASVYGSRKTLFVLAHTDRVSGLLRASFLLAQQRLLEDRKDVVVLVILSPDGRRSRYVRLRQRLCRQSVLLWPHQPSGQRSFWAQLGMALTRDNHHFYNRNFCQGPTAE
Neddylation inh: blocks human cullin neddylation | TR-FRET cullin neddylation, biochemical | inhibition, % at 25 µM | 360,000 tested, 0.58% active; in the data active = inhibition above about 36%
Each line names hits and unclear results; the compound was inactive in the other large screens.

COc1ccc(C(=O)n2cc(C(=O)c3cc(C)ccc3O)cn2)cc1OC	Neddylation inh 43.9
COC(=O)c1ccccc1NC(=O)CN1CCN(c2ccccn2)CC1	none
CCC1C/C(=C\c2cc(OC)c(OC)cc2OC)C(=O)/C(=C/c2cc(OC)c(OC)cc2OC)C1 (configuration not stated)	none (no result: NPR2 activator, TLR4 MyD88 comp, NPR1 activator)
O=C(COC(=O)c1ccccc1O)Nc1cc(S(=O)(=O)N2CCCCCC2)ccc1Cl	Neddylation inh 48.8 (not shown: TLR4 MyD88 comp)
COCCNC(=O)c1cc2c(=O)[nH]c3ccccc3c2s1	Neddylation inh 40 (not shown: TLR4 MyD88 comp)
COc1cc2oc3ccc(C#Cc4ccc(N)cc4)cc3c(=O)c2cc1OC	none (no result: TLR4 MyD88 comp)
COC(=O)C1CN(Cc2cn(Cc3ccc(C)cc3)nn2)CCS(=O)(=O)N1Cc1ccc(F)cc1 (configuration not stated)	none (no result: TLR4 MyD88 comp, NOD2-RIPK2 inh, TLR9-MyD88 block, Neddylation inh)
O=C(NC1CCCCN(Cc2cccc(F)c2)C1=O)c1ccc(F)cc1 (configuration not stated)	none (no result: TLR4 MyD88 comp, NOD2-RIPK2 inh, TLR9-MyD88 block, Neddylation inh)
CN(CC(=O)Nc1cccc(F)c1)C(=O)c1cc(-c2ccco2)nc2ccccc12	Neddylation inh 42.3 (not shown: TLR4 MyD88 comp)
COc1cc2c(cc1OC)C(CSc1ccccc1C(=O)O)=NC(C)(C)C2	Neddylation inh 40.9
CCn1cnc2c1c(=O)n(Cc1cccc([N+](=O)[O-])c1)c(=O)n2Cc1ccccc1	NPR2 activator 40.9 (no result: TLR4 MyD88 comp)
CCC(C)Nc1nc2c(c(=O)n(C)c(=O)n2C)n1Cc1ccc(Cl)cc1 (configuration not stated)	NPR2 activator 47.5, NPR1 activator 41.9 (no result: TLR4 MyD88 comp)
O=S1(=O)N=C(N(CCO)/N=C/c2ccc(Cl)cc2)c2ccccc21	Neddylation inh 46.9 (not shown: TLR4 MyD88 comp)
N=c1c(C(=O)NCCN2CCOCC2)cc2c(=O)n3ccccc3nc2n1Cc1ccc(F)cc1	Neddylation inh 73.3 (not shown: TLR4 MyD88 comp)
CC(C)CNc1ncnc2c1sc1nc(N3CCOCC3)c3c(c12)CC(C)(C)OC3	NPR2 activator 38.7, NPR1 activator 42.0
Cc1ccc(N2C(=O)c3cccc4c([N+](=O)[O-])ccc(c34)C2=O)c2cccnc12	NPR2 activator 40.6 (not shown: TLR4 MyD88 comp, Neddylation inh)
c1ccc(-n2cc(CN3CCCC(CN4CCCC4)C3)c(-c3ccc4c(c3)OCO4)n2)cc1 (configuration not stated)	none
CCCOc1ccc(C(=O)NNC(=S)NC(=O)c2ccco2)cc1	Neddylation inh 59.4 (no result: TLR4 MyD88 comp)
CC(=O)c1sc(C(C)(C)C)cc1NC(=O)c1ccccc1C(=O)O	NPR1 activator 47.5 (no result: TLR4 MyD88 comp, TLR9-MyD88 block)
COC(=O)[C@H](C)NC(=O)[C@@H]1CC=C[C@@H]2CCN(CCc3ccccc3)C(=O)[C@@H]21	none (no result: TLR4 MyD88 comp, NOD2-RIPK2 inh, TLR9-MyD88 block, Neddylation inh)
Cc1c(C)c2ccc(OCC(=O)NCCN3CCOCC3)c(C)c2oc1=O	Neddylation inh 47.1 (no result: TLR4 MyD88 comp)
CC(=O)N(c1ccccc1)c1nc(/C=C/C(=O)Nc2c(C)cc(C)cc2C)cs1	NPR2 activator 43.2, NPR1 activator 40.4
O=C(/C=C/c1cccc(F)c1)OCC(=O)c1ccc[nH]1	none (no result: TLR4 MyD88 comp)
CC1=C(C(=O)OCC(C)C)C(c2cc3c(cc2Br)OCO3)NC(=O)N1C (configuration not stated)	none
CCOC(=O)c1cn2nc(Oc3cccc(C(F)(F)F)c3)ccc2n1	Neddylation inh 55.1 (not shown: TLR4 MyD88 comp)
CC(C)n1ncc2c(C(=O)NCCc3ccc(F)cc3)cc(C3CC3)nc21	Neddylation inh 59 (not shown: TLR4 MyD88 comp)
O=C1CCCC2=C1C(c1ccco1)Nc1ccc3ccccc3c12 (configuration not stated)	Neddylation inh 54.1
COc1ccc(CNC[C@@H](CCCCN(C)Cc2ccc(OC)cc2)N2C[C@H](c3ccccc3)N(CCc3ccc(Cl)c(Cl)c3)C(=O)C2=O)cc1	NOD2-RIPK2 inh 28.8 (no result: NPR2 activator, NPR1 activator)
C[C@@H](O)CC#Cc1ccc2oc(=O)c(-n3cc(-c4ccsc4)nn3)cc2c1	none (no result: TLR4 MyD88 comp)
CCC(CC)Nc1ccc(C(CC(N)=O)NC(=O)c2ccccc2)cc1[N+](=O)[O-] (configuration not stated)	none (no result: TLR4 MyD88 comp)
Cc1ccc(-c2nn(-c3ccccc3)cc2C2CC(c3cccs3)=NN2C(=O)CCCC(=O)O)cc1 (configuration not stated)	none (not shown: Neddylation inh)
Cc1ccc(S(=O)(=O)N(C)[C@H]2C[C@H]3c4cc(N5CCOCC5)ccc4CCN3C[C@H]2[C@H](C)O)cc1	none (no result: TLR4 MyD88 comp, NOD2-RIPK2 inh, TLR9-MyD88 block, Neddylation inh)
O=C(Nc1sc2c(c1C(=O)NCCO)CCCC2)c1ccco1	Neddylation inh 40.0 (not shown: TLR4 MyD88 comp)
N#Cc1nc(-c2ccc(F)cc2)oc1N1CCN(C(=O)c2ccco2)CC1	none (no result: TLR4 MyD88 comp)
COc1ccc(Nc2c(-c3ccc(OC)cc3)nc3cnccn23)cc1	NPR2 activator 49.4, NPR1 activator 49.8 (not shown: Neddylation inh)
CCOc1ccc(S(N)(=O)=O)cc1-c1nc2c(C(C)(C)C)nn(C)c2c(=O)[nH]1	NPR2 activator 61.5, NPR1 activator 51.8 (no result: TLR4 MyD88 comp)
Cc1ccc(NC(=O)NC(=O)N(C(C)C)S(C)(=O)=O)nc1	Neddylation inh 53
CC(=O)c1cccc(S(=O)(=O)N2CCC(C(=O)OC3CCOC3=O)CC2)c1 (configuration not stated)	none (no result: TLR4 MyD88 comp)
Oc1ccccc1/C=N/NC(=S)NC1CC2CC1C1C=CCC21 (configuration not stated)	Neddylation inh 52.7 (no result: TLR4 MyD88 comp)
CCCC(=O)N1CCN(c2ccc(NC(=O)c3ccc([N+](=O)[O-])o3)cc2Cl)CC1	NOD2-RIPK2 inh 26.6
Cn1c(=O)[nH]c(=O)c2c1nc(NC1CCCCC1)n2Cc1ccccc1	NPR2 activator 39.2, NPR1 activator 51.6
CCOC(=O)c1cc(OC)c2cccc(CN3CCC(C)(C(=O)NCCOC)C3)c2c1 (configuration not stated)	Neddylation inh 50.1 (no result: NPR2 activator, TLR4 MyD88 comp, NPR1 activator, TLR9-MyD88 block)
Cc1noc(C)c1COC(=O)c1ccc(-c2nc3ccccc3s2)s1	none
CN(C)C(=O)COC(=O)c1ccccc1Nc1ccc(SC(F)F)cc1	NPR1 activator 41.9
Cc1cc(C)nc(N/N=C/c2ccccc2OCc2ccc([N+](=O)[O-])cc2)n1	none
CN(C)/C=C(\C#N)c1nc2ccccc2[nH]1	none

Screening data: PubChem BioAssay, several laboratories
